Source: PubChem BioAssay AID1839 (Johns Hopkins Ion Channel Center, 2009)
Hit rate of the full screen: of about 2,400 compounds, about 220 (9.2%) were called active. This is one part of a sample in which actives are shown more often than they occur. A number with no mark means an inactive call.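 The calls were made as follows: active = signal change above the mean of dofetilide-free buffer controls plus 3 SD, so a positive margin; inactive = the rest.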

Experiment: thallium signal changes without hERG – cell-based, CHO-K1 parental line, FluxOR thallium flux, counter-screen for hERG block protection project, confirmation (AID 1839);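 also: compounds applied alone with no dofetilide to cells lacking hERG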
Settings: CHO-K1 parental cells, FluxOR thallium flux fluorescence; at 10 µM

SMILES | signal change vs control minus 3*SD hit threshold (margin above threshold, higher = more increase)
O=C(CCN1C(=O)/C(=C\C=C\c2ccccc2)SC1=S)Nc1cccc(C(=O)O)c1 | -27.2%
COc1ccc(-c2csc(NC(=S)NC(=O)c3ccco3)n2)cc1Br | -15.8%
CCN(CC)c1ccc(NC(=S)NC(=O)c2cccs2)cc1 | -20.8%
CCOC(=O)N/N=C\c1ccc(-c2cc(Cl)ccc2Cl)o1 | -32%
Cc1ccc(NC(=O)c2ccc3c(c2)OCO3)cc1Cl | -25.4%
CCOC(=O)/C(C)=N/NC(=O)c1ccc([N+](=O)[O-])cc1 | -4.1%
O=C(C1CC(=O)N(c2ccc3c(c2)OCCO3)C1)N1CCCC(C(F)(F)F)C1 (stereo not given) | -31.3%
COc1ccccc1NC(=O)C(=O)NNC(=O)c1ccco1 | 6.5% (active)
COc1ccc(C(=O)NC(=S)N2CCC(C)CC2)cc1 | -29%
CCc1nnc(NC(=O)C2CCCCN2S(=O)(=O)c2ccccc2)s1 (stereo not given) | -23%
COc1ccc(/C=C/C(=O)Nc2ccccc2C(=O)O)cc1 | -18.6%
C#CCN1C(=O)S/C(=C\c2ccc(-c3ccc(C(=O)O)cc3C)o2)C1=O | -26.1%
CCOc1ccccc1NC(=O)C(=O)CC(=O)c1cccc(OC)c1 | -25.9%
Cc1cc(C)cc(-n2ncc3c2CCCC3NC(=O)c2csnn2)c1 (stereo not given) | -40.3%
COc1ccc(-n2nc(C(=O)NCC(=O)NCc3ccc(F)cc3)c3ccccc3c2=O)cc1OC | -26.4%
O=C(NC(=S)NCCC1=CCCCC1)c1ccco1 | 22.8% (active)
CCC1=NN(C(=O)c2ccc(Cl)cc2)C(O)(c2ccccc2)C1 (stereo not given) | -32.2%
CN(C(=O)CSc1ncnc2sc(-c3ccccc3)cc12)C1CCS(=O)(=O)C1 (stereo not given) | 24.3% (active)
Cc1[nH]c(=S)sc1Cc1ccc(Cl)c(Cl)c1 | -29.6%
O=C1CSC(=S)N1/N=C/c1cc(Br)ccc1O | -42.6%
CC1=NN(C(=O)c2ccc(Cl)cc2)C(O)(c2ccccc2)C1 (stereo not given) | -21.7%
CC(=O)Oc1c(-c2ccc(Br)o2)oc2ccccc2c1=O | 63.5% (active)
Cc1cc2[nH]c(=O)c(=O)[nH]c2cc1S(=O)(=O)N1CCN(c2cccc(C)c2C)CC1 | -25%
CCc1ccc(C(=O)NNC(=O)c2ccc(=O)n(C)n2)cc1 | -31%
CC1(C)CC2CC(C)(CN2C(=S)NC(=O)c2ccccc2Cl)C1 (stereo not given) | -14.7%

SMILES | signal change vs control minus 3*SD hit threshold (margin above threshold, higher = more increase)
COc1ccccc1C(=O)NNC(=O)C(=O)NCc1ccccc1 | 3.6% (active)
CCOC(=O)N1CCN(C(=O)COC(=O)c2cc(Cl)c(O)c(Cl)c2)CC1 | -24.7%
c1ccc(-c2n[nH]c(-c3ccccn3)n2)cc1 | -23.5%
Cc1nonc1CN(C)C(=O)c1ccc(OC2CCN(Cc3ccccn3)CC2)cc1 | -22.2%
COc1cccc(OC)c1C(=O)NC(=S)N1CCN(c2ccc(C(F)(F)F)cc2[N+](=O)[O-])CC1 | -46.3%
Cc1ccsc1CN(C(=O)c1ccc([N+](=O)[O-])cc1)C1CCS(=O)(=O)C1 (stereo not given) | -32.2%
CCC1(c2ccc(Cl)cc2)NC(=S)N(c2ccc(C)cc2)N1 (stereo not given) | 18.9% (active)
O=C1NC(=S)S/C1=C\c1ccc2ccccc2c1 | 30.2% (active)
CCOC(=O)c1sc(=S)n2c1[nH]c(=O)c1ccc(C(=O)OC)cc12 | 27.7% (active)
O=C(NC(=S)N(CCCCO)C1CCCCC1)c1sc2ccccc2c1Cl | -27.6%
Cc1nn(-c2ccccc2)c(N2CCCC2)c1/C=N/O | -24.6%
Cc1c(-c2ccn[nH]2)cc(NC(=O)c2ccc(Cl)cc2)c(=O)n1N | -40%
O=S(=O)(NC(=S)NC1CCCCC1)c1ccc(Br)cc1 | -9.7%
CC(=O)CSc1ncnc2sc3c(c12)CCC(C)C3 (stereo not given) | 49% (active)
O=c1c2ccccc2nc(-c2ccccc2)n1O | -24.1%
Cc1ccc(C(=O)N2CCN(c3ccccc3)CC2)cc1S(=O)(=O)N1CCCC1 | -7.2%
CC(C)=CCCC1=CCC2C(=O)NNC(=O)C2C1 (stereo not given) | -33.3%
Cc1ccc(CC23CN4CCN(CC(C4)C2O)C3)c(C)c1 (stereo not given) | -14.8%
CCN(CC)S(=O)(=O)c1cc(OC)ccc1N=Nc1ccc(O)c2ncccc12 | 5.8% (active)
COc1cc(CNn2nnnc2N)ccc1OCC(=O)NC(C)(C)C | -34.7%
CCc1c(C)sc(NC(=O)CN2CCN(C(=O)c3ccco3)CC2)c1C(=O)OC | -35.4%
COc1ccc(C(=O)NNC(=O)C(=O)NC2CCCCC2)cc1 | -33.5%
COc1ccc(-c2cc(C(F)(F)F)nc(SCC(=O)NCc3cccs3)n2)cc1 | -17.2%
CN1C(=O)/C(=N\OC(=O)c2cccc3ccccc23)c2ccccc21 | -18.7%
CCCCC1C2=C(CCCC2=O)OC2=C1C(=O)CCC2 | -34.5%
